CIT2 TOR yeast: yeast TOR pathway CIT2-GFP modulation; S. cerevisiae CIT2-GFP strain, flow cytometry, 3 h; 100 means same as DMSO wells; GFP response vs DMSO, % at 10 µM; 320,000 tested, 0.065% active;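 active = GFP response relative to DMSO above a set limit, near the screen mean plus 3 SD, cut at about 150% in these data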;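 note: ratio of well median GFP fluorescence to mean of DMSO wells on the plate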
DSG3 Ab inh: inhibitors of pemphigus antibody binding to human desmoglein-3; DSG3-coupled beads, scFv-anti-DSG3-GFP binding, flow cytometry; stronger effect = lower value; binding (percent of control), % at 10 µM; 310,000 tested, 0.48% active; AID 588358;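 active = binding more than 3 SD below its plate's average and above zero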;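 note: hits lower antibody fragment binding to DSG3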
Target sequence (P32926 whole entry, looked up, the tested form may be a part): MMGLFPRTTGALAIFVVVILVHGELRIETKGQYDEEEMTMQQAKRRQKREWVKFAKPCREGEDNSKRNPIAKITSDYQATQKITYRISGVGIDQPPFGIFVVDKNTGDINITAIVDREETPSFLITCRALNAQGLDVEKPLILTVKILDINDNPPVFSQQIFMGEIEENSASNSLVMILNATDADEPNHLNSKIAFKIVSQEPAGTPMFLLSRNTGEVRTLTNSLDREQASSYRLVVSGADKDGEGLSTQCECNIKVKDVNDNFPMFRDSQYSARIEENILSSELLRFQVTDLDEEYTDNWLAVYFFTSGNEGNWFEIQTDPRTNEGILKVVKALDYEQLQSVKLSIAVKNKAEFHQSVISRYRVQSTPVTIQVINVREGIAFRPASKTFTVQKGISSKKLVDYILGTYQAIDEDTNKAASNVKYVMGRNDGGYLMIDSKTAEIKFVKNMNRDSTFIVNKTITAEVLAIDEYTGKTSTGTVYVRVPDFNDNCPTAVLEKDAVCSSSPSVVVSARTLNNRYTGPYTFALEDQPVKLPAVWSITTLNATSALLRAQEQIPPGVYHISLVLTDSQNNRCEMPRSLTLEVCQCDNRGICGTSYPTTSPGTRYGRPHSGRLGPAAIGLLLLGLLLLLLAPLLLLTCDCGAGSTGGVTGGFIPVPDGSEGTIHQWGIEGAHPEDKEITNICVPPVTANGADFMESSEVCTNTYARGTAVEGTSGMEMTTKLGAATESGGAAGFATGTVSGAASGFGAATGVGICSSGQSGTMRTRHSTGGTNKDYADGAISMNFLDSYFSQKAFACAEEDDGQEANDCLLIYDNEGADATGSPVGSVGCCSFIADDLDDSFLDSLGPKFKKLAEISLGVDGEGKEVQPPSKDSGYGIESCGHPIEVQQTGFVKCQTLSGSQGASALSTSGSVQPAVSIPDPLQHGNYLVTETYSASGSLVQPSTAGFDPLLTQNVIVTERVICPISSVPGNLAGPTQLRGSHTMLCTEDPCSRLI
MEP2-GFP yeast: yeast TOR pathway MEP2-GFP modulation. AID 2016. 330,000 tested, 0.51% active. GFP response vs DMSO, % at 10 µM. S. cerevisiae MEP2-GFP strain, flow cytometry GFP, 3 h; 100% = DMSO control level;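 active = GFP response versus DMSO above a set limit, roughly screen mean plus 3 SD, cut at about 180% in these data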;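 note: median GFP fluorescence of the barcode-gated MEP2-GFP cells per well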
AGP1 TOR yeast: alters AGP1-GFP fluorescence in TOR pathway yeast screen. S. cerevisiae AGP1-GFP multiplex flow cytometry, 3 h; GFP as percent of DMSO wells. GFP response vs DMSO, % at 10 µM. 320,000 tested, 0.02% active. AID 2066;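 active = GFP response relative to DMSO above a set limit, near screen average plus 3 SD, cut at about 150% in these data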;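 note: median GFP channel fluorescence of the gated AGP1 strain per well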
RPL19A-GFP yeast: modulators of TOR pathway RPL19A-GFP in S. cerevisiae; S. cerevisiae RPL19A-GFP strain, flow cytometry, 3 h; stronger effect = lower value; percent response vs DMSO, % at 10 µM; 330,000 tested, 0.3% active;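 active = percent response vs DMSO below 50%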;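 note: median channel GFP fluorescence of the barcoded RPL19A-GFP strain; lower means less RPL19A-GFP as with rapamycin TOR inhibition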
LAP4 TOR yeast: modulators of TOR pathway LAP4-GFP in S. cerevisiae; S. cerevisiae LAP4-GFP multiplex, flow cytometry GFP, 3 h; median GFP as percent of DMSO wells; GFP response vs DMSO, % at 10 µM; 320,000 tested, 0.34% active;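 active = GFP response vs DMSO above a set limit, about the screen mean plus 3 SD, cut at about 150% in these data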
LAP4 cherry2: second confirmation of modulators of TOR reporter LAP4-GFP in yeast; shares compounds with LAP4 TOR yeast; S. cerevisiae LAP4-GFP strain, flow cytometry GFP, 3 h; GFP response vs DMSO, % at 10 µM; 590 tested, 20% active; AID 2621;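 active = GFP signal as percent of the solvent control above about 150%, meaning raised reporter expression, limit read from the data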
MEP2-GFP pick2: second confirmation of modulators of TOR reporter MEP2-GFP in yeast. shares compounds with LAP4 TOR yeast. GFP response vs DMSO, % at 10 µM. AID 2622. 590 tested, 10% active. S. cerevisiae MEP2-GFP strain, flow cytometry GFP, 3 h;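 active = GFP signal above 150% of the solvent control wells, that is a rise of more than half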;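 note: median channel GFP fluorescence of all gated yeast cells per well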
RPL19A-GFP pick2: second confirmation of modulators of TOR reporter RPL19A-GFP in yeast; shares compounds with LAP4 TOR yeast; S. cerevisiae RPL19A-GFP strain, flow cytometry GFP, 3 h; stronger effect = lower value; 100% means same as DMSO wells; GFP response vs DMSO, % at 10 µM; 590 tested, 3% active;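 active = under 65% GFP response relative to DMSO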;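 note: median GFP channel fluorescence per well over the all cells gate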
CIT2 GFP CP2: reconfirmed modulator of CIT2-GFP TOR reporter in yeast; shares compounds with LAP4 TOR yeast; 590 tested, 8% active; S. cerevisiae CIT2-GFP strain, flow cytometry GFP, 3 h; DMSO control wells read 100%; AID 2624; GFP response vs DMSO, % at 10 µM;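 active = GFP response vs DMSO above about 150%, limit read from the data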;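 note: median green fluorescence per well over all gated yeast cells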
AGP1-GFP pick2: reconfirmed modulator of AGP1-GFP TOR reporter in yeast. shares compounds with LAP4 TOR yeast. S. cerevisiae AGP1-GFP strain, flow cytometry GFP, 3 h. percent response vs DMSO, % at 10 µM. 590 tested, under 10 active. AID 2643;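 active = over 150 percent of DMSO response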;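 note: median GFP channel fluorescence over all cells without mother daughter split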
s288c autofluor: compound is autofluorescent in yeast s288c cells; shares compounds with LAP4 TOR yeast; S. cerevisiae s288c, 520 nm autofluorescence, flow cytometry, 3 h; stronger effect = higher value; zero means same as solvent-only cells; fluorescence change (kMESF span) at 33 µM; 610 tested, under 10 active;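 active = fluorescence span over the dose series, or activity score, above about 33, limit read from the data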
Yeast autofl DR: yeast s288c autofluorescence artifact in dose response; shares compounds with LAP4 TOR yeast; S. cerevisiae s288c parental, compound autofluorescence, flow cytometry, 3 h; fluorescence change (span) at 33 µM; 110 tested, under 10 active; AID 488829;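 active = fluorescence change span, or the activity score built from it, above 25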
TORC1 bypass gr: stops wildtype yeast growth while TORC1 bypass cells still grow | shares compounds with LAP4 TOR yeast | S. cerevisiae BY4741 spot growth rating, 48-72 h; stronger effect = lower value | growth rating (0-3) at 30 µM | 120 tested, under 10 active | AID 504456;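 active = growth rating at most 1 for wild type yeast while the TORC1 bypass strain still grows fully, rated 3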
Each line names hits and unclear results; the compound was inactive in the other large screens (follow-up assays come after a bar, where shown); ! = not confirmed by another sample; [ ] = another dose, or the depositor's remark. Compounds with a hit are over-represented: about 1.2% of the library has one in this group of screens.

O=C(C[N+]12CCC(CC1)C(C(O)(c1ccccc1)c1ccccc1)C2)c1ccc(Br)cc1 (stereo unspecified)	none
O=C(O)c1cccc2c1NC(C(=O)O)C1CC(Sc3ccccc3[N+](=O)[O-])C(Cl)C21 (stereo unspecified)	DSG3 Ab inh 73.2
O=C1NC(=O)N(Cc2ccco2)C(=O)/C1=C/c1ccc(-c2cccc([N+](=O)[O-])c2)o1	LAP4 TOR yeast 169 | s288c autofluor inactive
CNC1CCc2cc(OC)c(OC)c(OC)c2-c2ccc(SC)c(=O)cc21 (stereo unspecified)	none (no result: CIT2 TOR yeast, MEP2-GFP yeast, AGP1 TOR yeast, RPL19A-GFP yeast, LAP4 TOR yeast)
CC(=O)NC(Cc1ccc(N(CCCl)CCCl)cc1)C(=O)NCC(=O)NCC(=O)O (stereo unspecified)	none
CN(C)C(=O)Oc1ccc(Cl)c2cccnc12	none (no result: AGP1 TOR yeast)
O=[N+]([O-])c1ccc(NCCO)c2ncccc12	none
C[C@@H]1C[C@@H]([C@H](O)CC2CC(=O)NC(=O)C2)C(=O)[C@@H](C)C1	RPL19A-GFP yeast 49 | LAP4 cherry2 inactive | MEP2-GFP pick2 157 | RPL19A-GFP pick2 inactive | CIT2 GFP CP2 inactive | AGP1-GFP pick2 inactive | s288c autofluor inactive | Yeast autofl DR inactive | TORC1 bypass gr inactive
CCN(CC)CCC(=O)O[C@H]1CC[C@]2(C)C3CC[C@@]4(C)C(CC[C@]4(C)O)C3CC[C@H]2C1 (stereo partly specified)	LAP4 TOR yeast 177 | LAP4 cherry2 inactive | MEP2-GFP pick2 inactive | RPL19A-GFP pick2 inactive | CIT2 GFP CP2 inactive | AGP1-GFP pick2 inactive
O=[N+]([O-])c1ccc(NCCCN2CCOCC2)nc1	none
Cc1cc(N=Nc2ccccc2C)ccc1N	none
COc1ccc(-n2c(/C=C/c3ccc(O)c(OC)c3)nc3ccccc3c2=O)cc1	none
Cc1ccc(/C=C2\C(=O)NC(=S)N(c3ccc(F)cc3)C2=O)s1	LAP4 TOR yeast 237.4 | LAP4 cherry2 199.0 | MEP2-GFP pick2 inactive | RPL19A-GFP pick2 inactive | CIT2 GFP CP2 inactive | AGP1-GFP pick2 inactive | s288c autofluor inactive
O=c1[nH]c(=O)n(Cc2ccco2)c(O)c1C=NCCN1CCNCC1	none (no result: DSG3 Ab inh)
CC1=NCCc2c1[nH]c1cc(O)ccc21	CIT2 TOR yeast inconclusive, MEP2-GFP yeast 197.1[may fluoresce violet]
Cc1ccc(/C=C2\C(=O)NC(=S)N(c3ccccc3F)C2=O)s1	none | LAP4 cherry2 inactive | MEP2-GFP pick2 inactive | RPL19A-GFP pick2 65 | CIT2 GFP CP2 inactive | AGP1-GFP pick2 inactive | s288c autofluor inactive
O=C1NC(=O)N(c2ccccc2)C(=O)/C1=C/c1ccc(Sc2ccccc2)o1	LAP4 TOR yeast 170 | s288c autofluor inactive
CCOC(=O)C1CCN(/C=C2/C(=O)NC(=S)N(c3ccccc3F)C2=O)CC1	none
C[C@]12CCC3C(CC[C@H]4C[C@@H](O)CC[C@]34C)C1CC[C@@]2(O)C(F)(F)F (stereo partly specified)	none (no result: DSG3 Ab inh)
COc1ccc2c3c([nH]c2c1)C(C)=NCC3	CIT2 TOR yeast inconclusive, MEP2-GFP yeast 259.1[may fluoresce violet] (no result: DSG3 Ab inh)
CCCCCn1c(=O)c(C(=O)Nc2nc3ccccc3[nH]2)c(O)c2ccccc21	none | LAP4 cherry2 inactive | MEP2-GFP pick2 inactive | RPL19A-GFP pick2 inactive | CIT2 GFP CP2 inactive | AGP1-GFP pick2 inactive | s288c autofluor inactive
CN(C)C(=O)Oc1ccnc2cc(Cl)ccc12	none | LAP4 cherry2 inactive | MEP2-GFP pick2 inactive | RPL19A-GFP pick2 inactive | CIT2 GFP CP2 inactive | AGP1-GFP pick2 inactive | s288c autofluor inactive
COc1cc(C=NNC(=S)Nc2ccc(S(=O)(=O)N3CCCCC3)cc2)cc(OC)c1OC	none (no result: CIT2 TOR yeast, MEP2-GFP yeast, AGP1 TOR yeast, RPL19A-GFP yeast, LAP4 TOR yeast)
CN(C)[C@@H]1C(=O)C(C(N)=O)=C(O)[C@@]2(O)C(=O)C3=C(O)c4c(O)cccc4[C@@](C)(O)[C@H]3[C@H](O)[C@@H]12	DSG3 Ab inh 44.9!
CN1C2CCC1CC(OC(=O)c1ccc([N+](=O)[O-])cc1)C2 (stereo unspecified)	none
CCC(=NC1CC1)c1c(O)n(-c2ccc(OC)cc2)c(=O)[nH]c1=O	none
Cc1cc(C)n(-c2ccc(NN=C(C#N)C#N)cc2)n1	none (no result: DSG3 Ab inh)
CC[n+]1c(/C=C/C=C/c2ccc(N(C)C)cc2)sc2ccccc21	RPL19A-GFP yeast inconclusive, LAP4 TOR yeast 366.5[may fluoresce red]

Compound activity deposited in PubChem by NMMLSC.
